Source: PubChem BioAssay (National Center for Advancing Translational Sciences (NCATS))
Pf Dd2 inh – inhibitors of Plasmodium falciparum Dd2 growth | Potency, µM (series often up to 28.9 µM), for the others: at the top dose activity, negative = inhibition, usual class: inhibitors | P. falciparum Dd2 growth, SYBR Green, 72 h | actives 4.3% (n = 120,000); active = well fitted inhibition curve with a large enough effect;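 note: plate controls were DMSO vehicle for no effect and reference drug for full effect; nearly all actives have a fitted effect of over 65% in size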
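Readout: SYBR Green fluorescence, 485 nm excitation, 535 nm emission, after ~16 h lysis at 37C. Before that, Dd2-infected red cells (2.5% hematocrit) grew 72 h with compound, 29 uM top final concentration.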
* = called active by the depositor; i = inactive; ! = not active in a repeat; [ ] = another dose, or the depositor's remark. Many of the other results were omitted from the sample, so hits are more common in it than they were. Potency is the fitted concentration of half-maximal effect.

SMILES	Pf Dd2 inh
Cc1ccc(NC(=O)c2cc(-c3ccc[nH]3)n[nH]2)cc1	i
COc1cccc(-c2nc3cc4c(cc3cc2CN2CCSCC2)OCO4)c1OC	11µM*
O=C(c1cccs1)N1CCC2(CC1)CC(N(C(=O)c1ccccc1)C1CC1)CCO2 (configuration not stated)	i
Cc1nn(-c2ccc(C(F)(F)F)cc2)c(C)c1[C@@H]1C=C[C@@H](NC(=O)COc2ccccc2)C1	-4%
CC(c1cccs1)N(C)C(=O)Cc1ccccn1 (configuration not stated)	10%[44.1 µM]
CCn1nnc2cc(C(=O)Nc3cccc(C(F)(F)F)c3)ccc21	-5%
CC(C)N1CCN(C(=O)CCC[C@@H]2[C@H]3CCCN4CCC[C@@H](CN2C(=O)c2ccccc2)[C@@H]34)CC1	-21%
Cc1cc(N2C[C@H](NC(=O)CN3CC(=O)NC3=O)[C@@H](C3CC3)C2)ncn1	-10%
Cc1cc(Cl)ccc1NC(=O)N1C[C@@H](F)C[C@H]1C(=O)N1CCc2ccccc2C1	-16%
COc1ccc(CNC(=O)COCc2cc(-c3ccc4c(c3)OCO4)on2)cc1	150%
CCc1ccc(CN2CCOCC(CO)C2)nc1 (configuration not stated)	12%
CCOC(=O)C1=C(CN(C)Cc2ccccc2)NC(=O)NC1c1ccc(OC)cc1 (configuration not stated)	i
Cc1ccc(NC(=O)N2Cc3[nH]cnc3C[C@H]2c2nc(-c3cccc([N+](=O)[O-])c3)no2)cc1	i
COc1ccc2c(CNCc3ccccc3OC)c(C(=O)O)n(Cc3ccc(F)cc3Cl)c2c1	274%[0.0462 µM]
COc1ccc(S(=O)(=O)c2cn(C)c3ccc(C)cc3c2=O)cc1	21%
CN(Cc1cccnc1)c1nc2c(c(=O)[nH]1)CCN(Cc1cccc(Cl)c1)CC2	-26%[5.79 µM]
COCCN1C(=O)[C@@H]2C[C@@H](CN2Cc2ccc(C(F)(F)F)cc2)Oc2ccccc21	14µM*
CCc1ncc(-c2ccccc2)[nH]1	-22%[44.1 µM]
COc1cc(NC(=O)Nc2nnc(N3CCCCC3)s2)cc(OC)c1	-8%
COc1ccccc1CN1C(=O)COC[C@@H]1[C@H](O)c1ccc(NC(=O)CCc2ccccc2)cc1	i
COc1ccc(NC(=O)Cn2c(=O)n(Cc3ccc(C(=O)NCc4ccccc4Cl)cc3)c(=O)c3ccccc32)cc1OC	-7%
COc1ccc(CNc2ncnc3c2CN(C2CCCNCC2)C(=O)CN3C)cc1OC (configuration not stated)	-1%
Cc1ccc(-c2nnc3ccc(N4CCCCC4)nn23)nc1	-2%[44.1 µM]
Cc1cccc(Cn2cc(/C=C(/C#N)C(=O)Nc3cccc(Cl)c3)c3ccccc32)c1	3.5µM*
C[C@]1(CO)[C@H]2Cc3sc(NC(=O)c4ccc(F)cc4)nc3[C@@H](CC(=O)N3CCOCC3)[C@]2(C)CC[C@H]1O	10µM*
SMILES	Pf Dd2 inh
Cc1ccc(C(=O)N2CCC(N3CC(OCC4CC4)C34CCCCC4)CC2)cn1 (configuration not stated)	-5%
CCOc1ccc(NC(=O)Cn2cc(C(=O)c3ccc(C)cc3)c(=O)c3cc4c(cc32)OCO4)cc1	-9%
Cc1ccc(C(=O)N2CCCn3cc(-c4cccc(C#N)c4)nc32)cn1	-7%
O=C(CN1CC2CC(C1)[C@H]1CCCC(=O)N1C2)NCc1cccc(F)c1 (some centres not stated)	-7%
O=C(Cn1cccc1-c1nc(-c2ccc3c(c2)OCO3)no1)NCc1ccc(Cl)cc1	5%
COc1ccc(CN(C(=O)Nc2ccc(C)c(F)c2)C2CCN(C(C)=O)CC2)cc1	7%
Nc1ncc(-c2ccc(-c3cc(NC4CCCC4)nc4[nH]ccc34)cc2)[nH]1	8.9µM*
COc1ccccc1CN1CCNc2cc(Nc3ccccc3)ncc2C1	6.3µM*
CCCNC(=O)N1CCCC2(CCC(=O)N(Cc3cnc(C)cn3)C2)C1 (configuration not stated)	3%
COc1cc(OC)cc(N2C(=O)[C@@H]3C[C@@H](NC(=O)NC(C)C)CCN3C2=O)c1	-14%[44.1 µM]
O=C(NC[C@H]1O[C@@H](CO)[C@@H](O)[C@H]1N1CCc2ccccc2C1)c1ccco1	-11%[44.1 µM]
CN(Cc1cccc(CCN)c1)Cc1cccc2ncccc12	7.1µM*
Cc1cccc(NC(=O)c2c(NC(=O)c3cccs3)sc3c2CCC(C)C3)c1 (configuration not stated)	34%
COc1ccc([C@H](C)NC(=O)c2c(C)noc2-c2cc(OC)c(OC)c(OC)c2)cc1	-3%
O=C1NC2(Cc3ccccc31)CN(C(=O)c1ccccc1F)C2	-15%
CC(C)S(=O)(=O)N1CCC(CCOc2ccccc2)C1 (configuration not stated)	i
CCOc1ccc(C(=O)NCCn2cccc2-c2nc(-c3ccccc3)no2)cc1OCC	10µM*
COc1cccc(CN2CCCC(NC(=O)Nc3ccccc3OC)C2)c1 (configuration not stated)	-23%
COCCn1c(=O)n([C@H]2CCCN(C(=O)c3cc(F)ccc3F)C2)c2ncccc21	4%
O=C1CCCCC(Cc2cccnc2)(C(=O)NCC2CC2)N1 (configuration not stated)	-12%
